Results reported in PubChem BioAssay (Tox21).
Inconclusive results are not listed. Entries that show only a call come without a potency. Calls of active or inactive are those of the source. The call rests on the fitted dose curve; in most records, active means well fitted activation curve with a large enough effect in the repeat runs; inconclusive means weak or mixed curves; inactive means flat fitted curve, though single readings scatter.

Test: A CellTox Green Cytotoxicity Assay to monitor cytotoxicity in HEK293 cells - 24 hour (AID 1224875); further: nearly all actives have a fitted effect of over 45% in size
Conditions: CellTox Green fluorescence; series mostly up to 76.8 µM
Text: National Center for Advancing Translational Sciences [NCATS]
NIH Chemical Genomics Center [NCGC]
U.S. Environmental Protection Agency [EPA]
National Institutes of Environmental Health Sciences [NIEHS]
National Toxicology Program [NTP]
Cell-based models are critical for drug discovery. Determining the natural cytotoxic effects resulting from test compounds is an essential research activity. A CellTox Green Cytotoxicity Assay to monitor cytotoxicity in real time of continues cell culture during 40 hours of the compound treatment was used to screen Tox21 10K library compounds in Hek293 cells. CellTox Green Cytotoxicity Assay is a nonlytic, homogeneous, biofluorescent method to measure cytotoxicity in cell culture after experimental manipulation. The assay system uses a proprietary asymmetric cyanine dye that is excluded from viable cells but preferentially stains the dead cell's DNA. […] Viable cells produce no appreciable increases in fluorescence. Therefore, the fluorescence signal produced by the binding interaction with dead cell DNA is proportional to cytotoxicity.
The mixture of Hek293 cell suspension and reagents were dispensed at 600cells/6 ul/well in 1536-well tissue culture treated black solid bottom plates using a Multidrop dispenser. After the assay plates were incubated at a 37 C/5% CO2 incubator for 5 hours, 23 nL of compounds dissolved in DMSO, positive and negative controls was transferred to the assay plate by a pintool work station. The plates were incubated at 37 C for 40 hours. The fluorescence intensity were measured at 0h, 8h, 16h, 24h, 32h and 40h time points using ViewLux plate reader during compound treatment.
Potency means the concentration at half of the fitted maximal effect.

| SMILES | Potency |
| --- | --- |
| N#CCBr | inactive |
| CCOC(=O)CP(=O)(OCC)OCC | inactive |
| CC(=O)Nc1cc([As](=O)(O)O)ccc1O | inactive |
| COC(C)(C)C | inactive |
| CNC(=O)N(C)c1nc2ccccc2s1 | inactive |
| CSc1ccc(C(=O)C(C)(C)N2CCOCC2)cc1 | inactive |
| CCOC(=O)NC(=S)Nc1ccccc1NC(=S)NC(=O)OCC | inactive |
| CC(C)[N+](=O)[O-] | inactive |
| N#CC(O)c1ccccc1 (stereo not given) | inactive |
| CNC(=O)O/N=C(\C)SC | inactive |
| O=NN1CCCCC1 | inactive |
| O=C(O)c1cccc(Cl)c1 | inactive |
| CCN(CC)C(=O)[C@@H]1C=C2c3cccc4[nH]cc(c34)C[C@H]2N(C)C1 | inactive |
| O=[N+]([O-])c1cc(Cl)c(Cl)c(Cl)c1 | 21.7 µM (active) |
| Cc1coc2c1CCC(C)C2 (stereo not given) | inactive |
| C=C(C)[C@@H]1CC=C(C=O)CC1 | inactive |
| O=[N+]([O-])c1cccc2cccnc12 | inactive |
| CC1(C)CON(Cc2ccccc2Cl)C1=O | inactive |
| O=C1OC(CCN2CCCCC2)OC1(c1ccccc1)c1ccccc1 (stereo not given) | inactive |
| CCN(CC)CCOC(=O)C(C)(c1ccccc1)c1ccccc1 | inactive |

| SMILES | Potency |
| --- | --- |
| O=NN1CCN(N=O)CC1 | inactive |
| COP(N)(=S)Oc1ccccc1C(=O)OC(C)C (stereo not given) | inactive |
| CN1C(=S)CN=C(c2ccccc2)c2cc(Cl)ccc21 | inactive |
| CCN(CC)C(C)C(=O)c1ccccc1 (stereo not given) | inactive |
| CCOC(=O)C(c1c(O)c2ccccc2oc1=O)c1c(O)c2ccccc2oc1=O | inactive |
| CCOP(=O)(OCC)OP(=O)(OCC)OCC | inactive |
| CC(=O)CC(c1ccc(Cl)cc1)c1c(O)c2ccccc2oc1=O (stereo not given) | inactive |
| O=S(=O)(O)C(F)(F)C(F)(F)C(F)(F)C(F)(F)C(F)(F)C(F)(F)F | inactive |
| C[N+](C)=CCl | inactive |
| COc1cccc(C(=O)NN(C(=O)c2cc(C)cc(C)c2)C(C)(C)C)c1C | inactive |
| C=CC1CC=CCC1 (stereo not given) | inactive |
| OC(Cn1cncn1)(c1ccc(F)cc1)c1ccccc1F (stereo not given) | inactive |
| O=C(Nc1ccccc1)N(Cc1ccc(Cl)cc1)C1CCCC1 | inactive |
| N#CC(Cl)(Cl)Cl | inactive |
| CCCCCCI | inactive |
| COc1cccc2c1cc([N+](=O)[O-])c1c(C(=O)O)cc3c(c12)OCO3 | inactive |
| O=P(O)(Oc1ccccc1)Oc1ccccc1 | inactive |
| O=[N+]([O-])c1cccc(O)c1 | inactive |
| CN1CCC(N(Cc2ccccc2)c2ccccc2)CC1 | inactive |
| Nc1cnn(-c2ccccc2)c(=O)c1Cl | inactive |
